This is one part of a sample in which hits are shown more often than they occur.
LmPK inh: inhibitors of Leishmania mexicana pyruvate kinase; Q27686; purified LmPK, Kinase-Glo ATP luminescence, 1 h; Potency, µM (highest dose often 57.5 µM), for the others: top-dose activity change, negative = inhibition, hits mostly inhibitors; 290,000 tested, 0.37% active; AID 1721; further: potency means the concentration at half of the fitted maximal effect; on the % scale 0 is the no-effect control and ±100 the full control effect
Target sequence (Q27686 whole entry, looked up): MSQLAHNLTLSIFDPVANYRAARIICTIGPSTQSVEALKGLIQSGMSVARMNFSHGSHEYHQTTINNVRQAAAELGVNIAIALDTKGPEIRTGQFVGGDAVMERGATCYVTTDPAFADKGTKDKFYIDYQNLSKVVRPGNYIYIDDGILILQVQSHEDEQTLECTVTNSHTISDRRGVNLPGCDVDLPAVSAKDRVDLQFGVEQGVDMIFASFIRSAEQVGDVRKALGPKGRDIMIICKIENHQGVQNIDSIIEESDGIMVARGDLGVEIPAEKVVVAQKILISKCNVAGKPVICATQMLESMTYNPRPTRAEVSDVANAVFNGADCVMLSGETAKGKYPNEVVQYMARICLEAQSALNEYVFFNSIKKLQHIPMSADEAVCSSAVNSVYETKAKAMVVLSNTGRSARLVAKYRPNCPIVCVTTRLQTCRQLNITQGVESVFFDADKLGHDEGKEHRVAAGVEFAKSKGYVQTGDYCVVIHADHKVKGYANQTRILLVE
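Purified LmPK (0.1 nM) converted ADP (0.1 mM) to ATP with PEP (0.5 mM) in imidazole buffer pH 7.2 with KCl and MgCl2, 1 h at room temperature. ATP was read by Kinase-Glo luminescence; data normalized to uninhibited and no-enzyme controls.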
Giardia FBPA inh: Giardia lamblia aldolase inhibition; A8B2U2; AID 2451; 290,000 tested, 0.71% active; Potency, µM (highest dose often 59.6 µM), for inactives: at the highest dose activity, negative = inhibition, most hits filed as inhibitors; purified Giardia FBPA; further: potency means the concentration at half of the fitted maximal effect; on the % scale 0 is the no-effect control and ±100 the full control effect; nearly all actives have a fitted effect of over 55% in size
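40 nM FBPA preincubated 10 min at RT with compound (up to 57.5 uM final), then substrate plus GAPDH/TPI/NAD/arsenate coupling and diaphorase/resazurin added. Fluorescence read after 20 min at RT, 525/598 nm.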
TbPYK inhibitor: blocks Trypanosoma brucei pyruvate kinase | Potency, µM (series often up to 76.8 µM), for inactives: at the top dose activity, negative = inhibition, usual class: inhibitors | Q57TT1 | 410,000 tested, 0.12% active | TbPYK enzyme, Kinase-Glo Plus ATP luminescence, 45 min; further: potency means the concentration at half of the fitted maximal effect; on the % scale 0 is the no-effect control and ±100 the full control effect; nearly all actives have a fitted effect of over 50% in size
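ADP (130 uM final) triggers the TbPYK reaction after compound addition; incubation is 45 min at room temperature. Kinase-Glo Plus is then added and luminescence imaged. Normalized data are fitted to concentration-effect curves.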
Shiga toxin inh: Shiga toxin inhibition | inhibition, % at 38.7 µM | AID 2315 | Vero cells, Shiga toxin protein synthesis inhibition reporter | 290,000 tested, 9.2% active; in the data active means inhibition mostly above about 28%, no sharp cut-off; inactive means mostly below about 43%; further: 0% is about no effect
CHX counter: counter-screen for Shiga toxin inhibitors: cycloheximide protein synthesis inhibition; 300,000 tested, 12% active; max response, %; cell reporter, cycloheximide protein synthesis inhibition counterscreen; AID 2314; in the data active means max response mostly above about 13%, no sharp cut-off; inactive means mostly below about 14%; further: read at 38.3 µM for the half of the compounds with a filed dose; 0% is about no effect
Sm TGR inh: S. mansoni TGR enzyme inhibition; purified TGR, DTNB reduction, TNB absorbance 405 nm; Potency, µM (doses to about 114 µM), for the others: at the top dose activity change, negative = inhibition, usual class: inhibitors; 360,000 tested, 3% active; further: potency means the concentration at half of the fitted maximal effect; on the % scale 0 is the no-effect control and ±100 the full control effect; nearly all actives have a fitted effect of over 60% in size
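First, TGR (20 nM dispensed) and NADPH were mixed with compound. Second, a 15 min room-temperature incubation followed. Third, further NADPH and then DTNB were added to start the reaction. Finally, TNB absorbance was monitored kinetically.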
Starred values were filed as active, the others as inactive; i = inactive; ? = inconclusive; · = no result shown; ! = a repeat was not active; [ ] = another dose, or the depositor's remark. Unless noted, the call rests on the fitted dose curve; in most records, active means well fitted curve in the direction sought with a large enough effect; inconclusive means small, poorly fitted or top-dose-only effect, or another doubt; inactive means no such curve, though single readings can be large; an effect the other way counts as inactive or inconclusive.

SMILES	LmPK inh	Giardia FBPA inh	TbPYK inhibitor	Shiga toxin inh	CHX counter	Sm TGR inh
COc1ccc(C(C#N)N2CCC(c3ccccc3)=N2)cc1OC (configuration not stated)	-0.4%	-2.0%	-3.3%	27.0	16.9*	·
COC(=O)C1C(=O)c2c([nH]c(C(=O)OC3CCCCC3)c2C)CC1C (configuration not stated)	0.6%	5.7%	-20.7%	41.5*	30.9*	-19.3%
[O-]/[N+](=C/c1ccco1)c1ccccc1	2.6%	15.5%	-0.2%	39.7	23.2*	?
Cc1cccc(C(=O)Nc2ccc(C(=O)N3CCCCC3C)cc2)c1 (configuration not stated)	9.0%	5.3%	-8.6%	29.5	23.6*	1.2%
Cc1ccccc1OCc1n[nH]c(=S)n1-c1ccccc1	0.9%	-4.5%	?	4.7	-1.9	·
Cc1cccc(N2CCc3c2nc2ccccc2c3N)c1	-1.6%	?	-2.6%	26.9*!	16.7*!	-7.7%
CC(=O)Nc1ccc(NC(=O)c2ccc(COc3ccccc3Br)o2)cc1	-1.3%	-2.3%	-13.1%	-3.0	1.6	0.0%
CC1CCN(C(=O)COC(=O)c2cc(Cl)c3c(c2)OCO3)CC1	·	·	4.3%	·	·	2.7%
COc1cc2c(cc1OC)C1O[C@](CCCCN3C(=O)c4ccccc4C3=O)(C2)OC2=C1C(=O)CC(C)(C)C2	-7.5%[11.5 µM]	?	·	i	-2.2	4.47µM*
COCCN(CCOC)C(=O)c1ccc(CSc2nc3ccccc3s2)cc1	-3.3%	·	-5.6%	53.3*	31.5*	0.0%
CC(=O)c1sc(NC(=O)c2ccccc2F)nc1-c1ccccc1	8.4%	-16.9%	-1.5%	133.8*	43.4*	-0.8%
CCc1cccc(C)c1NC(=O)C(NS(=O)(=O)c1ccc2c(c1)CCC(=O)N2)c1ccccc1 (configuration not stated)	·	·	0.5%	·	·	3.6%
O=C(Nc1ccc2oc(-c3ccccc3)nc2c1)c1cc(-n2cnnc2)ccc1Cl	-1.0%	-17.4%	0.3%	83.6*	27.6*	-8.6%
O=C(CSc1nncs1)Nc1ccc2c(c1)OCO2	-1.5%	2.5%	1.1%	54.2	25.0*	-7.7%
COc1ccc(-c2csc(NC3CCCCC3)n2)c(OC)c1	10.2%	1.0%	-8.9%	59.7*	26.3*	0.1%
CCc1ccc(/C=N/NC(=O)Cc2ccc(OC)c(OC)c2)s1	0.9%	·	8.0%	-4.0	-0.4	0.8%
CC(C)(CCCCCCCCCCC(C)(C)CC(=O)O)CC(=O)O	·	?	·	-2.4	-3.0	·
Cc1c(S(=O)(=O)c2ccccn2)c(N)n(Cc2ccccc2)c1C	-5.7%	-8.4%	-2.2%	-2.8	-4.5	2µM*
C#CCOC(=O)c1cc(Cl)c(=O)n(Cc2ccc(Cl)cc2Cl)c1	-3.5%	8.6%	0.0%	-9.1	0.7	26.6%
CC(C)c1ccc(OCC(=O)NCC(c2ccc(Cl)cc2)N2CCOCC2)cc1 (configuration not stated)	·	·	1.9%	·	·	-5.4%
CC(=O)c1cnc2cc(-c3ccc(C)cc3)nn2c1C	-15.1%	-2.4%	3.4%	13.4*	25.8*	3.8%
CCCNS(=O)(=O)c1cc(-c2nnc3c4ccccc4c(C)nn23)ccc1OC	·	·	-2.2%	·	·	-2.3%
CC(=O)Nc1cccc(C(=O)/C=C/c2ccc(Br)cc2)c1	-2.0%	-4.9%	3.3%	-1.1	-5.3	-18.5%
CC(=O)Nc1ccc(C23CC4CC(CC(C4)C2)C3)cc1	3.0%	-1.7%	0.6%	26.4	14.4	-7.1%
COc1cnc(-c2ccccn2)[nH]c1=O	-12.3%	3.54µM*	-1.4%	29.7	-0.5	2.6%
SMILES	LmPK inh	Giardia FBPA inh	TbPYK inhibitor	Shiga toxin inh	CHX counter	Sm TGR inh
CC(C)c1cc2c(s1)c1cnn(Cc3ccccc3F)c(=O)c1n2C	·	·	·	16.9	8.3	·
CC(C)CCN(C(=O)c1cn2ccccc2n1)c1c(N)n(Cc2ccccc2)c(=O)[nH]c1=O	·	·	4.1%	·	·	-0.7%
Cc1nc2nc(-c3ccccc3)[nH]n2c(=O)c1C	-9.8%	?	-2.2%	44.4	14.6	7.1%
COc1ccc2[nH]c3c(c2c1)CCNC3c1ccc([N+](=O)[O-])o1 (configuration not stated)	-6.4%	?	-17.5%	8.9	9.4	0.891µM*
O=C1CN(C(=O)COc2ccc(Cl)cc2)C(c2ccccc2)c2cc(Br)ccc2N1 (configuration not stated)	·	·	-0.3%	·	·	3.2%
CC(C)CC(=O)NC(=S)Nc1ccc(CN2CCOCC2)cc1	-0.3%	-2.6%	-1.3%	33.4*	11.0	-11.8%
CC[C@H](C)[C@H](NC(=O)[C@H](Cc1ccc(O)cc1)NC(=O)[C@H](Cc1cnc[nH]1)NC(=O)[C@H](CCCNC(=N)N)NC(=O)[C@H](CC(C)C)NC(=O)[C@H](C)NC(=O)[C@@H](N)CO)C(=O)N[C@@H](CC(N)=O)C(=O)N[C@@H](CC(C)C)C(=O)N[C@H](C(=O)N[C@H](C(=O)N[C@@H](CCCNC(=N)N)C(=O)N[C@@H](CCC(N)=O)C(=O)N[C@@H](CCCNC(=N)N)C(=O)N[C@@H](Cc1ccc(O)cc1)C(N)=O)[C@@H](C)O)[C@@H](C)CC	·	-0.2%	·	-8.0	-3.1	·
COc1cc(C(=O)NC(=S)Nc2ccc(NC(=O)c3ccco3)cc2)cc(OC)c1OC	-4.6%	?	-11.4%	-1.9	2.9	-15.4%
CSc1ccc(-c2nnn(Cc3ccccn3)n2)cc1	-1.0%	-1.6%	1.5%	79.0*	19.1*	19.3%
O=C(/C=C/c1ccccc1Cl)NNC(=O)c1cccs1	-0.6%	-1.0%	0.1%	46.2	32.0*	1.9%
CCC(=O)Nc1ccc(/C(C)=N\NC(=O)c2ccc(OC)cc2)cc1	1.6%	1.5%	0.2%	26.3	8.0	3.2%
CCOc1ccc(N2CC(C(=O)NC3CCCC3)CC2=O)cc1 (configuration not stated)	10.0%	1.2%	1.8%	-6.4	-4.0	-2.4%
Cc1ccc(C(=O)CC(=O)c2cccc(F)c2)c(O)c1	1.1%	-4.7%	3.3%	77.3*	35.9*	-12.4%
O=C(Nc1ccc(Cl)c(-c2nc3ccccc3o2)c1)c1ccc(-c2cccc([N+](=O)[O-])c2)o1	·	·	0.0%	·	·	-10.7%
COc1ccc(C(=O)NCCc2nnc3ccc(SCC(=O)Nc4ccccc4)nn23)cc1	-8.7%	·	2.4%	73.4*	43.9*	-17.3%
Cc1ccc(CNC(=O)c2ccccc2NC(=O)c2nsc3ccccc23)cc1	·	·	4.1%	·	·	5.0%
C=CCc1cccc(C=Nc2c[nH]c(=O)[nH]c2=O)c1O	-10.0%	-6.1%	-1.4%	·	-3.0	-29.1%
O=c1cc(CN2CCc3ccccc32)nc2sccn12	3.4%	-30.0%	-6.1%	-5.5	0.4	?
CC12CCC(C(=O)N(CSC(=S)N/N=C\c3ccccc3)C1=O)C2(C)C (configuration not stated)	2.3%	13.3%	?	15.5	0.6	4.47µM*
COc1ccc(NC(=O)c2sc3nc(C)c(C(=O)Nc4ccc(C)cc4C)c(-c4ccc(C)o4)c3c2N)cc1	·	·	-7.7%	·	·	8.6%
O=C(CS(=O)(=O)c1ccccc1)NCc1ccccc1	-3.7%	22.1%	4.1%	-4.9	-2.5	-10.4%
CCN(CC)Cc1c(C(=O)N/N=C(\C)c2ccncc2)nnn1-c1nonc1N	0.5%	-1.6%	1.7%	-21.0	-1.5	-5.9%
COc1ccc(S(=O)(=O)c2c(C)c(NS(=O)(=O)c3ccccc3)cc(C)c2O)cc1	5.2%	21.7%	-6.6%	8.7	1.0	-18.1%
COc1ccc(C(CNC(=O)c2cccc(S(=O)(=O)Nc3ccc(F)cc3)c2)N2CCCCC2)cc1 (configuration not stated)	·	·	-6.2%	·	·	·

Assay outcomes (PubChem BioAssay)
